# In the supplement of paper PMC10338343:
# ± gives the standard deviation.
# Tested on: MILI (PIWIL2) piRISC loaded with L1MC piRNA (26 nt)
# Assay: pre-steady-state target cleavage rate (min^-1); guide: L1MC piRNA 5'p-UAACUAAAUACUAUGCAAGCUGUAGG; MIWI and MILI are mouse PIWI proteins and EfPiwi is from a freshwater sponge; tags in brackets are library labels; higher = faster piRNA-guided slicing of the target
# Settings: auxiliary factor: 500 nM mouse GTSF1
# Procedure, shortened: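 With or without 500 nM GTSF1 partner protein, 1 nM active affinity-purified piRISC carrying one synthetic guide was mixed with 0.1 nM transcribed, DNA-blocked target RNA library in HEPES–potassium acetate buffer at 33 °C for 0–8 or 0–960 min. Uncleaved targets were sequenced and normalised to depth and to weakly complementary targets, three trials were pooled, and k3 was capped at 0.0001 min^-1. The pre-steady-state cleavage rate came from a burst-and-steady-state fit.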
row,Sequence,pre-steady-state target cleavage rate
1,UCCUGGAACAGCUUGCUAGUAUUUAGUUA,0.0161 ± 0.0069
2,UCCUGGAUGUCCUUGCAUUGUAUAUAGUUA,0.0803 ± 0.022
3,UCCUGGAUGAGCUUGCAAUGUAUUUAGUUA,0.0269 ± 0.0097
4,UCCUGGAUGUCGAUGCAUAGUAUUUUAGUUA,0.0747 ± 0.0088
5,UCCUGCUACAGCUUGCAUAGUAUUAAGUUA,0.245 ± 0.028
6,UCCUGGUACAGCAUGGAUAGUAUUUAGUUA,0.197 ± 0.019
7,UCCUCCUAGAGCUUGCAUAGUAUAUAGUUA,0.249 ± 0.029
8,UCCUGGAUGAGCUUGCAUAGUGUUUAGUUA,0.117 ± 0.016
9,UCCUGGAUGUGUUGCAUAGUAUUUAGUUA,0.173 ± 0.022
10,UCCUGGUACAGCUAGCAUAGUUUUUAGUUA,0.0495 ± 0.011
11,UCCUGGAUGUGCUUGGAUAGUAUAUAGUUA,0.118 ± 0.026
12,UCCUGGAUGUGCUUGCAUAGUGAUUUAGUUA,0.00833 ± 0.0042
13,UCCUGGAUCAGCUUGCAUACUAAUUAGUUA,0.0215 ± 0.0055
14,UCCUGGUACAGCUUCCAAAGUAUUUAGUUA,0.138 ± 0.028
15,UCCUGGAUGUCGUUGCGUAGUAUUUAGUUA,0.0164 ± 0.0059
16,UCCUGGUACAGCUUCGUUAGUAUUUAGUAA,0.165 ± 0.04
17,UCCUGGAUGUGCUUGCUUAGUAUUUAGUAA,0.0779 ± 0.014
18,UCCUGCUACAGCUUGCACAGUAUUUAGUUA,0.157 ± 0.015
19,UCCUGGAUCAGCUAGCAUAGUUUUUAGUUA,0.0366 ± 0.0073
20,UCCUCCUACAGCUUGGUUAGUAUUUAGUUA,0.269 ± 0.016

row,Sequence,pre-steady-state target cleavage rate
1,UCCUGGAUGAGCAUGCAUAGUAUUAAGUUA,0.22 ± 0.024
2,UCCUGGAUCAGCUAGCAUAGUAUAUAGUUA,0.22 ± 0.02
3,UCCUGGAUGAGCUUGCAAACUAUUUAGUUA,0.00935 ± 0.0025
4,UCCUGGAUGUCGUUGCAAAGUAUAUAGUUA,0.0166 ± 0.0054
5,UCCUGGUACAGCUUGCAUACUAUUUAGUUA,0.104 ± 0.024
6,UCCUGGAUCCAGCUUGCAUAGUAUUUAGUUA,0.3 ± 0.017
7,UCCUGGAUGUCGAUGCGUAGUAUUUAGUUA,0.0121 ± 0.0036
8,UCCUGGAUGUGCUUGCAUAGUUUUUAGUAA,0.0109 ± 0.0049
9,UCCUGGAUGUGCUUGGUAAGUAUUUAGUUA,0.00666 ± 0.0036
10,UCCUGGAUGUCCUUGGAUAGUAUAUAGUUA,0.165 ± 0.035
11,UCCUGGAUGAGCUUCCUUAGUAUUUAGUUA,0.132 ± 0.019
12,UCCUGGAUGUGCUAGGAUAGUAUUUAGUUA,0.103 ± 0.014
13,UCCUGGAUGUCGAUGCAUAGUUUAUAGUUA,0.00501 ± 0.0045
14,UCCUCCUACAGCUUGCUAGUAUUUAGUUA,0.037 ± 0.013
15,UCCUGGUACAGCUUCCUUAGUAUUUAGUUA,0.288 ± 0.052
16,UCCUGGUACACUUGCAUAGUAUUUAGUUA,0.188 ± 0.024
17,UCCUGCUACAGCUUCCUUAGUAUUUAGUUA,0.251 ± 0.025
18,UCCUGGUACAGCAUGCAUUGUAUUUAGUUA,0.167 ± 0.016
19,UCCUGGUACAGGUUGCUUAGUAUUUAGUUA,0.328 ± 0.022
20,UCCUGGAUGUGCUUGCAUACUAUUUAGUUA,0.0281 ± 0.0064

# Same assay, conditions: auxiliary factor: none (no GTSF1)
row,Sequence,pre-steady-state target cleavage rate
1,UCCUGGAACAGCUUGCUAGUAUUUAGUUA,0.00397 ± 0.0027
2,UCCUGGAUGUCCUUGCAUUGUAUAUAGUUA,0.00438 ± 0.0024
3,UCCUGGAUGAGCUUGCAAUGUAUUUAGUUA,0.00445 ± 0.0026
4,UCCUGGAUGUCGAUGCAUAGUAUUUUAGUUA,0.00647 ± 0.0026
5,UCCUGCUACAGCUUGCAUAGUAUUAAGUUA,0.0047 ± 0.0024
6,UCCUGGUACAGCAUGGAUAGUAUUUAGUUA,0.0172 ± 0.0046
7,UCCUCCUAGAGCUUGCAUAGUAUAUAGUUA,0.00315 ± 0.0025
8,UCCUGGAUGAGCUUGCAUAGUGUUUAGUUA,0.00732 ± 0.0031
9,UCCUGGAUGUGUUGCAUAGUAUUUAGUUA,0.00684 ± 0.0022
10,UCCUGGUACAGCUAGCAUAGUUUUUAGUUA,0.00928 ± 0.0026
11,UCCUGGAUGUGCUUGGAUAGUAUAUAGUUA,0.00335 ± 0.0032
12,UCCUGGAUGUGCUUGCAUAGUGAUUUAGUUA,0.007 ± 0.0031
13,UCCUGGAUCAGCUUGCAUACUAAUUAGUUA,0.00367 ± 0.0023
14,UCCUGGUACAGCUUCCAAAGUAUUUAGUUA,0.00693 ± 0.0027
15,UCCUGGAUGUCGUUGCGUAGUAUUUAGUUA,0.00779 ± 0.0026
16,UCCUGGUACAGCUUCGUUAGUAUUUAGUAA,0.00388 ± 0.0027
17,UCCUGGAUGUGCUUGCUUAGUAUUUAGUAA,0.00576 ± 0.0018
18,UCCUGCUACAGCUUGCACAGUAUUUAGUUA,0.00803 ± 0.0023
19,UCCUGGAUCAGCUAGCAUAGUUUUUAGUUA,0.00382 ± 0.0025
20,UCCUCCUACAGCUUGGUUAGUAUUUAGUUA,0.00996 ± 0.0021

row,Sequence,pre-steady-state target cleavage rate
1,UCCUGGAUGAGCAUGCAUAGUAUUAAGUUA,0.00547 ± 0.0024
2,UCCUGGAUCAGCUAGCAUAGUAUAUAGUUA,0.00644 ± 0.0023
3,UCCUGGAUGAGCUUGCAAACUAUUUAGUUA,0.00292 ± 0.0024
4,UCCUGGAUGUCGUUGCAAAGUAUAUAGUUA,0.00471 ± 0.0027
5,UCCUGGUACAGCUUGCAUACUAUUUAGUUA,0.00577 ± 0.0035
6,UCCUGGAUCCAGCUUGCAUAGUAUUUAGUUA,0.00437 ± 0.003
7,UCCUGGAUGUCGAUGCGUAGUAUUUAGUUA,0.00501 ± 0.0024
8,UCCUGGAUGUGCUUGCAUAGUUUUUAGUAA,0.00391 ± 0.0027
9,UCCUGGAUGUGCUUGGUAAGUAUUUAGUUA,0.00551 ± 0.0023
10,UCCUGGAUGUCCUUGGAUAGUAUAUAGUUA,0.0038 ± 0.0025
11,UCCUGGAUGAGCUUCCUUAGUAUUUAGUUA,0.00577 ± 0.0024
12,UCCUGGAUGUGCUAGGAUAGUAUUUAGUUA,0.00564 ± 0.0022
13,UCCUGGAUGUCGAUGCAUAGUUUAUAGUUA,0.00379 ± 0.0026
14,UCCUCCUACAGCUUGCUAGUAUUUAGUUA,0.00462 ± 0.0021
15,UCCUGGUACAGCUUCCUUAGUAUUUAGUUA,0.00854 ± 0.0031
16,UCCUGGUACACUUGCAUAGUAUUUAGUUA,0.00665 ± 0.0026
17,UCCUGCUACAGCUUCCUUAGUAUUUAGUUA,0.00547 ± 0.0019
18,UCCUGGUACAGCAUGCAUUGUAUUUAGUUA,0.0119 ± 0.0038
19,UCCUGGUACAGGUUGCUUAGUAUUUAGUUA,0.0176 ± 0.0042
20,UCCUGGAUGUGCUUGCAUACUAUUUAGUUA,0.00431 ± 0.0022
